25 compounds from PubChem BioAssay can be followed below.

Unmarked numbers belong to inactive results.

The assay in a line: E. coli acrAB mutant growth effects, primary screen, E. coli filamentation inducers, strain DRC39, OD650, 48 h (AID 1179).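 Note: screen aims at cell division blockers that make cells filament.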 The settings on record: E. coli DRC39 delta-acrAB growth, higher = more signal, called active from +8 up or from −8 down.
As for `C=CCN1C(=O)[C@@]2(O[C@@H](CCO)[C@H]([Si](C)(C)c3ccc(OC)cc3)[C@H]2C)c2cc(NC(=O)[C@H](C)O)ccc21`, the z-score was 0.403.

With `COC(=O)[C@@]1(Cc2ccc(OC)cc2)[C@H]2c3cc(C(=O)N4CCCC4)n(CCF)c3C[C@H]2CN1C(=O)c1ccccc1`, the z-score was -1.09.

Consider `O=C1N(Cc2ccccc2)c2ccccc2[C@H]2OC(c3ccc(OCCCO)cc3)=N[C@@]12CCS(=O)(=O)c1ccccc1`, for which the z-score is -0.939.

`CC(=O)NCCCC[C@@H]1NC(=O)[C@@H]2C[C@H](C(=O)NCCCC[N+](C)(C)C)[C@H](c3cccc(OCCO)c3)N2C1=O`: the z-score was -0.629.

As for `COCCCNC(=O)[C@@]1(Cc2ccccc2I)c2ccccc2C(=O)N(Cc2ccccc2Cl)[C@H]1c1ccc(CO)cc1`, the z-score was 0.607.

In the case of `COCCCNC(=O)[C@@]1(Cc2ccccc2CN=[N+]=[N-])N=C(c2ccc(OCCCO)cc2)O[C@H]1c1ccccc1N=[N+]=[N-]`, the z-score was 1.08.

Take `NCCCCCCNC(=O)[C@H]1C[C@H]2C(=O)N3CCC[C@H]3C(=O)N2[C@H]1c1ccc(O)cc1`: the z-score was -0.676.

In the case of `C=C(/C(=C/C[C@@H](OC(=O)c1ccncc1)c1cccc(OCCO)c1)c1cc(C(=O)OC)ccc1OC)C(C)C`, the z-score was 1.42.

In the case of `CN1C(=O)C2C=CC(C(O)COCc3ccccc3)N(Nc3ccccc3)C2C1=O` (stereo not given), the z-score was 0.0813.

Regarding `C=C[C@@H](O)[C@H]1CC(c2ccccc2)=NO1`, the z-score is 0.194.

Consider `COC(=O)[C@@]1(Cc2ccc(OC)cc2)[C@H]2c3cc(C(=O)N(C)C)n(CCF)c3C[C@H]2CN1C(=O)c1ccccc1`, for which the z-score was -0.143.

With `C=CCC(OC(C)=O)[C@@H]1[C@@H](N(Cc2ccc(-c3cccc(C(F)(F)F)c3)o2)C(=O)c2cccc3ccccc23)c2cc(OCCCO)ccc2N1C(=O)c1ccc(-c2ccccc2)cc1` (stereo not given in full), the z-score is -0.241.

Turning to `COc1cc(NN2C(C(O)c3ccc(I)cc3)C=CC3C(=O)N(C)C(=O)C32)cc(OC)c1OC` (stereo not given), the z-score was -0.413.

For the compound `C=CCC(OC(C)=O)[C@@H]1[C@@H](N(Cc2cccc3ccccc23)C(=O)Cc2ccc(F)cc2)c2cc(OCCCO)ccc2N1C(=O)Cc1ccc(OC)cc1` (stereo not given in full), the z-score is 0.927.

On to `C=CCOC(=O)[C@@H]1[C@H]2C(=O)O[C@H](c3ccccc3)[C@H](c3ccccc3)N2[C@H](c2ccc(OCCOC(=O)[C@H]3C[C@H]4C(=O)N[C@@H](Cc5ccccc5)C(=O)N4[C@H]3c3cccc(OCCO)c3)cc2)[C@@]12C(=O)Nc1ccc(I)cc12`, for which the z-score was 0.573.

Regarding `CC(C)c1ccc(NN2C(C(O)c3cccs3)C=CC3C(=O)N(c4ccccc4)C(=O)C32)cc1` (stereo not given), the z-score is -0.73.

Take `CC1CC/C=C\[C@H]2OC34C=CCN(Cc5ccccc5)C(=O)[C@H]3N(CCO)C(=O)[C@@H]4C2C(=O)O1` (stereo not given in full): the z-score is 0.566.

Take `COCCOC(=O)N1C(=O)[C@@]2(c3cc(C#CC4(O)CCCCCC4)ccc31)[C@H](C(=O)N1CCc3cc(OC)c(OC)cc3C1)[C@H]1C(=O)O[C@H](c3ccccc3)[C@H](c3ccccc3)N1[C@@H]2c1ccccc1OCCO`: the z-score is 0.585.

`COc1ccc([Si](C)(C)[C@H]2[C@H](CC(=O)N3CCC[C@H]3CO)O[C@@]3(C(=O)N(Cc4ccc(N5C(=O)c6cccc7cccc5c67)cc4)c4ccccc43)[C@@H]2C)cc1`: the z-score is -0.848.

Consider `C=C(C(=O)CC[C@H](OC(=O)c1cccnc1)c1ccc(OCCO)cc1)C(C)C`, for which the z-score was -0.899.

As to `COC(=O)[C@@]1(Cc2ccccc2)[C@H]2c3cc(C(=O)N4CCCC4)n(CCO)c3C[C@H]2CN1C(=O)c1ccccc1`, the z-score is 1.05.

Turning to `C=CCNC(=O)[C@H]1[C@@H]2C(=O)O[C@@H](c3ccccc3)[C@@H](c3ccccc3)N2[C@@H](c2ccc(OCCO)cc2)[C@]12C(=O)N(C(=O)OCCOC)c1ccc(C#CC3=CCCCC3)cc12`, the z-score is 0.215.

For the compound `O=C1C2C=CC(C(O)c3cccc4ccccc34)N(Nc3ccccc3)C2C(=O)N1c1ccccc1` (stereo not given), the z-score is 0.133.

With `Cc1ccc(S[C@]2(C(=O)O)CC(=O)N(C3CCCCC3)[C@@H]2c2ccc(CO)cc2)cc1`, the z-score was 1.48.

As to `CC(=O)NCCCC[C@@H]1NC(=O)[C@H]2C[C@@H](C(=O)NCCCCCN)[C@@H](c3cccc(OCCO)c3)N2C1=O`, the z-score was 1.24.
